Inconclusive results are not listed. A call without a number means that no potency is given here. Activity calls are given as the source filed them. Calls come from the whole dose curve; as a rule, active = well fitted inhibition curve with a large enough effect; inconclusive = small, poorly fitted or top-dose-only effect; inactive = flat fitted curve, though single readings scatter.
Potency is the fitted concentration of half-maximal effect.

The first assay has as its system PC15. Briefly: qHTS profiling for inhibitors of Plasmodium falciparum proliferation (AID 504749). Note: nearly all actives have a fitted effect of over 60% in size. The settings on record: P. falciparum in erythrocytes, SYBR Green DNA, 72 h; series mostly up to 28.7 µM. The gist of the method:
(§1)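 Parasite proliferation within erythrocytes, 72 h exposure. Endpoint: SYBR Green I fluorescence after overnight lysis at room temperature. Controls: 0.29 uM artemisinin, DMSO.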
Background: Quantitative high-throughput screening tests each substance at several concentrations.
With `CN1CCN(C2=Nc3cc(F)ccc3Cc3ccccc32)CC1`, the Potency entry is “inactive”.

As to `COc1ccc(C(Cl)=C(c2ccc(OC)cc2)c2ccc(OC)cc2)cc1`, the Potency result is “inactive”.

For the compound `CN(Cc1ccc(C(C)(C)C)cc1)Cc1cccc2ccccc12`, the Potency entry is “inactive”.

Turning to `CN1CCN(c2c(F)cc3c(=O)c(C(=O)O)cn4c3c2SCC4)CC1`, the Potency entry was “inactive”.

For the compound `C/C=C/c1ccc(O)c(OC)c1`, the Potency result was “inactive”.

In the case of `O=C(Oc1cccc2cccnc12)c1ccccc1`, the Potency entry is “inactive”.

For `CC(=O)O[C@H]1C[C@@H]2CC[C@@H]3[C@H](CC[C@@]4(C)[C@H]3C[C@H]([N+]3(C)CCCCC3)[C@@H]4OC(C)=O)[C@@]2(C)C[C@@H]1N1CCCCC1`, the Potency result is “inactive”.

With `C=CCN1CCc2nc(N)sc2CC1`, the Potency result is “inactive”.

Regarding `C#C[C@]1(O)CC[C@H]2[C@@H]3CCc4cc(OC)ccc4[C@H]3CC[C@@]21C`, the Potency entry is “inactive”.

For the compound `NC(N)=NCc1cccc(I)c1`, the Potency result was “inactive”.

Consider `NC1CCN(c2nc3c(cc2F)c(=O)c(C(=O)O)cn3-c2ccc(F)cc2F)C1` (centres undefined), for which the Potency result is “inactive”.

For `NCCNc1cccc2ccccc12`, the Potency entry was “inactive”.

Regarding `CCCCc1cc2ccccc2c(OCCN(C)C)n1`, the Potency entry is “inactive”.

Regarding `CCNC(=O)NCc1cccc(Cl)c1`, the Potency entry is “inactive”.

Take `CC(C)=CCOc1ccc(/C=C/C(=O)c2ccc(OCC=C(C)C)cc2OCC(=O)O)cc1`: the Potency result is “inactive”.

Consider `CC[N+](C)(CC)CCOC(=O)C(O)(c1ccccc1)C1CCCCC1` (centres undefined), for which the Potency result was “inactive”.

Turning to `CC(=O)OCC(=O)[C@H]1CC[C@H]2[C@@H]3CCC4=CC(=O)CC[C@]4(C)[C@H]3CC[C@]12C`, the Potency result was “inactive”.

Turning to `COC(=O)C(c1ccccc1Cl)N1CCc2sccc2C1` (centres undefined), the Potency result was “inactive”.

`CC1CCc2c(N3CCC(O)CC3)c(F)cc3c(=O)c(C(=O)O)cn1c23` (centres undefined): the Potency result is “inactive”.

For the compound `CC(C)[N+](C)(C)CC(O)COc1cccc2ccccc12` (centres undefined), the Potency result was “inactive”.

Consider `CN1CCN(c2cc3c(cc2F)c(=O)c(C(=O)O)cn3-c2ccc(F)cc2)CC1`, for which the Potency entry was “inactive”.

Consider `O=C1C(O)=C(O)C(=O)C(O)=C1O`, for which the Potency entry was “inactive”.

For `OC(C#CCN1CCCC1)(c1ccccc1)c1ccccc1`, the Potency entry was “inactive”.

For `COc1ccc(CCN(C)CCCN2CCc3cc(OC)c(OC)cc3CC2=O)cc1OC`, the Potency result was “inactive”.

`O=C(O)C1(C(=O)O)CCC1.[NH2-].[NH2-].[Pt+2]`: the Potency result is “inactive”.

For the compound `OCCOCCN1CCN(C2=Nc3ccccc3Sc3ccccc32)CC1`, the Potency result is “inactive”.

In a further assay the test system is PC26. Described as above. The settings on record: P. falciparum in erythrocytes, SYBR Green DNA, 72 h; series mostly up to 28.7 µM. In short, it runs like this: as §1
With `CN1CCN(C2=Nc3cc(F)ccc3Cc3ccccc32)CC1`, the Potency result was “inactive”.

Turning to `CCCCCCCCCCCCOCCOCCOCCOCCOCCOCCOCCOCCOCCO`, the Potency entry was “inactive”.

With `COc1ccc(C(Cl)=C(c2ccc(OC)cc2)c2ccc(OC)cc2)cc1`, the Potency result was “inactive”.

In the case of `CN(Cc1ccc(C(C)(C)C)cc1)Cc1cccc2ccccc12`, the Potency entry was “inactive”.

Take `CN1CCN(c2c(F)cc3c(=O)c(C(=O)O)cn4c3c2SCC4)CC1`: the Potency result was “inactive”.

In the case of `C/C=C/c1ccc(O)c(OC)c1`, the Potency result is “inactive”.

On to `CCN(CC)CCOC(=O)C1(c2ccccc2)CCCC1`, for which the Potency result was “inactive”.

With `CC(=O)O[C@H]1C[C@@H]2CC[C@@H]3[C@H](CC[C@@]4(C)[C@H]3C[C@H]([N+]3(C)CCCCC3)[C@@H]4OC(C)=O)[C@@]2(C)C[C@@H]1N1CCCCC1`, the Potency result is “inactive”.

On to `C=CCN1CCc2nc(N)sc2CC1`, for which the Potency result is “inactive”.

On to `C#C[C@]1(O)CC[C@H]2[C@@H]3CCc4cc(OC)ccc4[C@H]3CC[C@@]21C`, for which the Potency result was “inactive”.

In the case of `NC(N)=NCc1cccc(I)c1`, the Potency entry is “inactive”.

As for `Cc1cc(-c2ccccc2)nnc1NCCN1CCOCC1`, the Potency entry is “inactive”.

For `NC1CCN(c2nc3c(cc2F)c(=O)c(C(=O)O)cn3-c2ccc(F)cc2F)C1` (centres undefined), the Potency entry is “inactive”.

Regarding `NCCNc1cccc2ccccc12`, the Potency result is “inactive”.

Regarding `CCCCc1cc2ccccc2c(OCCN(C)C)n1`, the Potency result was “inactive”.

`CN(C)CCOC(c1ccc(Cl)cc1)c1ccccn1` (centres undefined): the Potency result is “inactive”.

For `CCNC(=O)NCc1cccc(Cl)c1`, the Potency entry was “inactive”.

As for `CC[N+](C)(CC)CCOC(=O)C(O)(c1ccccc1)C1CCCCC1` (centres undefined), the Potency result is “inactive”.

`CC(=O)OCC(=O)[C@H]1CC[C@H]2[C@@H]3CCC4=CC(=O)CC[C@]4(C)[C@H]3CC[C@]12C`: the Potency result is “inactive”.

With `CC1CCc2c(N3CCC(O)CC3)c(F)cc3c(=O)c(C(=O)O)cn1c23` (centres undefined), the Potency entry was “inactive”.

On to `CC(C)[N+](C)(C)CC(O)COc1cccc2ccccc12` (centres undefined), for which the Potency result is “inactive”.

With `C[N+]1(C)CCC(=C(c2ccccc2)c2ccccc2)CC1`, the Potency entry is “inactive”.

For the compound `CN1CCN(c2cc3c(cc2F)c(=O)c(C(=O)O)cn3-c2ccc(F)cc2)CC1`, the Potency result is “inactive”.

On to `O=C1C(O)=C(O)C(=O)C(O)=C1O`, for which the Potency entry is “inactive”.

On to `CCN(CC)CCOc1ccc2c(c1)C(=O)c1cc(OCCN(CC)CC)ccc1-2`, for which the Potency is 9.53 µM (active).

In the case of `COc1ccc(CCN(C)CCCN2CCc3cc(OC)c(OC)cc3CC2=O)cc1OC`, the Potency result is “inactive”.

`O=C(O)C1(C(=O)O)CCC1.[NH2-].[NH2-].[Pt+2]`: the Potency result was “inactive”.

Another assay concerns PC49. The assay is described as above. As to conditions: P. falciparum in erythrocytes, SYBR Green DNA, 72 h; series mostly up to 28.7 µM. In short, it runs like this: as §1
On to `CN1CCN(C2=Nc3cc(F)ccc3Cc3ccccc32)CC1`, for which the Potency entry was “inactive”.

Turning to `CCCCCCCCCCCCOCCOCCOCCOCCOCCOCCOCCOCCOCCO`, the Potency result is “inactive”.

On to `CN(Cc1ccc(C(C)(C)C)cc1)Cc1cccc2ccccc12`, for which the Potency result is “inactive”.

Regarding `CN1CCN(c2c(F)cc3c(=O)c(C(=O)O)cn4c3c2SCC4)CC1`, the Potency entry was “inactive”.

As for `C/C=C/c1ccc(O)c(OC)c1`, the Potency entry is “inactive”.

Take `O=C(Oc1cccc2cccnc12)c1ccccc1`: the Potency result was “inactive”.

Take `CC(=O)O[C@H]1C[C@@H]2CC[C@@H]3[C@H](CC[C@@]4(C)[C@H]3C[C@H]([N+]3(C)CCCCC3)[C@@H]4OC(C)=O)[C@@]2(C)C[C@@H]1N1CCCCC1`: the Potency entry was “inactive”.

As to `C=CCN1CCc2nc(N)sc2CC1`, the Potency result is “inactive”.

As for `C#C[C@]1(O)CC[C@H]2[C@@H]3CCc4cc(OC)ccc4[C@H]3CC[C@@]21C`, the Potency result is “inactive”.

For the compound `NC(N)=NCc1cccc(I)c1`, the Potency entry was “inactive”.

For the compound `CO[C@]12C[C@@H](COC(=O)c3cncc(Br)c3)CN(C)[C@@H]1Cc1cn(C)c3cccc2c13`, the Potency result was “inactive”.

As for `Cc1cc(-c2ccccc2)nnc1NCCN1CCOCC1`, the Potency entry was “inactive”.

With `NCCNc1cccc2ccccc12`, the Potency result is “inactive”.

Consider `CCCCc1cc2ccccc2c(OCCN(C)C)n1`, for which the Potency result is “inactive”.

Take `CCNC(=O)NCc1cccc(Cl)c1`: the Potency entry was “inactive”.

On to `CC(C)=CCOc1ccc(/C=C/C(=O)c2ccc(OCC=C(C)C)cc2OCC(=O)O)cc1`, for which the Potency result was “inactive”.

Consider `CC[N+](C)(CC)CCOC(=O)C(O)(c1ccccc1)C1CCCCC1` (centres undefined), for which the Potency entry is “inactive”.

`CC(=O)OCC(=O)[C@H]1CC[C@H]2[C@@H]3CCC4=CC(=O)CC[C@]4(C)[C@H]3CC[C@]12C`: the Potency entry was “inactive”.

As for `COC(=O)C(c1ccccc1Cl)N1CCc2sccc2C1` (centres undefined), the Potency result is “inactive”.

For the compound `CC1CCc2c(N3CCC(O)CC3)c(F)cc3c(=O)c(C(=O)O)cn1c23` (centres undefined), the Potency entry is “inactive”.

Turning to `Oc1ccc(Cl)cc1Cc1cc(Cl)ccc1O`, the Potency result is “inactive”.

Consider `CCN(CC)CCOc1ccccc1C(=O)CCc1ccccc1`, for which the Potency entry was “inactive”.

For the compound `CN(C)C(=O)Nc1ccc(Cl)c(Cl)c1`, the Potency was 3.55 µM (active).

Consider `CC(C)[N+](C)(C)CC(O)COc1cccc2ccccc12` (centres undefined), for which the Potency entry was “inactive”.

For the compound `O=[N+]([O-])c1cccc(S(=O)(=O)NCCNS(=O)(=O)c2cccc([N+](=O)[O-])c2)c1`, the Potency result was “inactive”.

As to `C[N+]1(C)CCC(=C(c2ccccc2)c2ccccc2)CC1`, the Potency entry is “inactive”.

Consider `CN1CCN(c2cc3c(cc2F)c(=O)c(C(=O)O)cn3-c2ccc(F)cc2)CC1`, for which the Potency entry was “inactive”.

For the compound `O=C1C(O)=C(O)C(=O)C(O)=C1O`, the Potency result was “inactive”.

`COc1ccc(CCN(C)CCCN2CCc3cc(OC)c(OC)cc3CC2=O)cc1OC`: the Potency entry was “inactive”.

For the compound `O=C(O)C1(C(=O)O)CCC1.[NH2-].[NH2-].[Pt+2]`, the Potency entry is “inactive”.

With `OCCOCCN1CCN(C2=Nc3ccccc3Sc3ccccc32)CC1`, the Potency entry is “inactive”.

The values are drawn from PubChem BioAssay (NCATS).
